The results in this text go back to PubChem BioAssay AID1259343 (VanderVen Lab, College of Veterinary Medicine, Cornell …, 2017).

SMILES strings stand for the structures. Hit rate of the full screen: of about 6,200 compounds, about 2,900 (47%) were called active. So high a share suggests a set chosen from earlier hits. The list shows a part of the results. Unmarked numbers belong to inactive results. No stated cut-off is given here; in the data, active means inhibition above about 50%; inactive means the rest.

The nature of the test: Mycobacterium tuberculosis growth inhibition, primary screen (AID 1259343). The conditions noted are these: inhibition: at 10 µM, stronger effect = higher value; outcome: 10 uM.
Consider `O=C(Cc1cc(-c2ccc(F)cc2)on1)NCCC1=CCCCC1`, for which the inhibition is 36.7%.
`CCCOCCn1cc(C2CC=CCC2)nn1` (stereo unspecified): the inhibition was 75.7% (active).
As to `COc1ccc2c([N+](=O)[O-])c(-n3nnc4ccccc43)[nH]c2c1`, the inhibition is -24.2%.
With `Cc1ccc(COc2ccc3c(C4CC4)noc3n2)cc1` the figure was 46.7%.
With `CC(C)(C)C(=O)NC(=S)NCCc1ccccc1` the figure was 58.1% (active); with `CN(CCNc1ccc2c(c1)C(=O)CCC2)c1ccccc1`, 75.6% (active); with `CC(=O)NCCC(=O)Nc1ccc(Oc2ccc(C#N)cc2)c(Cl)c1`, -2.79%.
Turning to `Cc1cc(O)c(CN2CCOCC2)c2c1C(=O)/C(=C/c1cc3cc(Br)ccc3o1)O2`, the inhibition was 45.4%.
With `CCc1c(C)nc(-n2nc(C)cc2NC(=O)c2cccc(OC)c2)[nH]c1=O` the figure was 102% (active); with `Cc1nn2c(-c3ccccc3Cl)cc(C(=O)O)nc2c1-c1ccccc1`, 71.1% (active).
With `COc1cccc(OCC(=O)Oc2ccc(C(=O)c3ccc(C)cc3)cc2)c1` the figure was 53% (active); with `NC(=O)c1ccc(-c2nc(-c3ccc4c(c3)OCCO4)c(-c3ccccn3)[nH]2)cc1`, 40.2%; with `CCc1ccc(NC(=O)c2ccc(CN3CCCC3=O)cc2)cc1`, 73.2% (active).
Turning to `CCCCCOc1ncnc2c1sc1nc3c(cc12)COC(C)(C)C3`, the inhibition is 51% (active).
Consider `Cc1ccc(C)n1-n1c(C)nc2scc(-c3cccs3)c2c1=O`, for which the inhibition was 27.9%.
For the compound `O=C(Nc1cccc(-c2ccc(F)cc2)c1)C1CCCN(C2CCSCC2)C1` (stereo unspecified), the inhibition is 86.7% (active).
With `O=C(NCc1ccco1)c1cc(-c2cccs2)on1` the figure was 35.1%; with `Cc1cnc(NC(=O)c2cccc(OC(F)F)c2)s1`, -11.7%.
With `COc1ccc(NC(=O)CSc2nc(CC(=O)NCCC3=CCCCC3)cs2)cc1` the figure was 86.3% (active); with `COCCNCc1c(-c2ccccc2)noc1N(C)C1CCCCC1`, 82.5% (active); with `Cc1ccccc1N1CCN(C(=O)CCc2nnc(CCCc3ccccc3)o2)CC1`, 26%.
Regarding `O=[N+]([O-])c1cc(Br)c(O)c(Br)c1`, the inhibition is 98.7% (active).
On to `N#Cc1ccc(C=Nn2c(-c3ccc(F)cc3)csc2=Nc2cccnc2)cc1`, for which the inhibition is 97.7% (active).
Regarding `Cc1ccc(NC2=CC(=O)c3sc(C)nc3C2=O)cc1`, the inhibition was 99.8% (active).
With `O=C(Nc1cccc2ncccc12)C1CC2CCCC(C1)C2=O` (stereo unspecified) the figure was -15.1%.
Take `COc1ccc(/C=N\Nc2nc(-c3ccc4c(c3)OCCO4)cs2)cc1OC`: the inhibition was 85.6% (active).
With `CCCC1C=CCN1C(=O)c1cc(COc2ccc(C(C)=O)cc2)on1` (stereo unspecified) the figure was 75.2% (active).
With `CCCc1nc(N2C[C@@H]3[C@H](C2)[C@H]2CC[C@@H]3O2)no1` the figure was -30.4%; with `Cc1cccc(CN2CCC(C(=O)Nc3cccc(-c4cccc(F)c4)c3)CC2)n1`, 76.4% (active).
With `N#Cc1c(Cl)cccc1Oc1cccc(C(=O)O)c1` the figure was 6.19%; with `N#Cc1c(Cl)c(Cl)c(Cl)c(C#N)c1Cl`, 102% (active); with `O=S(=O)(Nc1ccc(Br)cc1F)c1cccs1`, 31.8%.
Regarding `CCCc1cc(=O)[nH]c(-n2nc(C)cc2NC(=O)Cc2cccs2)n1`, the inhibition is -25.1%.
Take `Fc1ccc(-c2nnn(Cc3ccccc3Br)n2)cc1`: the inhibition was -14%.
For the compound `COc1cc(C(=O)NC2CCOc3ccccc32)cc2c1OCCO2` (stereo unspecified), the inhibition is 41.9%.
With `CCOc1ccc(OCCOCCOc2ccccc2)cc1` the figure was 92.7% (active); with `O=C(C=Cc1ccco1)NC1CCCC1`, 25.8%.
`N#CC(=CC(Br)=Cc1ccccc1)c1nc(-c2ccccc2)cs1`: the inhibition was 82.4% (active).
`CC(Oc1ccccc1)C(=O)Nn1cnc2c(cnn2-c2ccc(F)cc2)c1=O` (stereo unspecified): the inhibition was 70.4% (active).
As for `CN(Cc1cc(-c2ccncc2)no1)Cc1ccc(C2CCCCO2)s1` (stereo unspecified), the inhibition is 27.1%.
With `COc1ccc(OCCSc2nnc(-c3ccc(OC)c(OC)c3)o2)cc1` the figure was 91.1% (active).
With `O=C(CSc1nnc(SCC(=O)NC2CCCC2)s1)NC1CCCC1` the figure was -2.28%.
With `NC(=O)C1CCN(c2nc3cc(C(F)(F)F)ccc3s2)C1` (stereo unspecified) the figure was 34.5%.
For the compound `O=S(=O)(Oc1ccc2oc3ccccc3c2c1)c1ccc2c(c1)OCCO2`, the inhibition was 31.3%.
With `CNC(=O)C1CCN(C(=O)COc2ccc(Oc3ccc(C)cc3)cc2)CC1` the figure was -12.7%; with `OCC1(Cc2cccc(C(F)(F)F)c2)CCN(c2ccc3ccccc3n2)CC1`, 22.1%; with `N#Cc1ccc(NC(=O)Cc2cccc(C(F)(F)F)c2)cc1Cl`, 8.71%.
For the compound `C=CCSc1nnc(NC(=O)C2CCCCC2)s1`, the inhibition is 91.9% (active).
With `Nc1ccc(-c2nc(-c3ccccc3)c3cc(N)ccc3n2)cc1` the figure was 29.6%; with `CCc1c(C)nc(-n2nc(C)cc2NC(=O)c2cccc([N+](=O)[O-])c2C)[nH]c1=O`, 102% (active); with `COc1ccc(F)cc1Oc1ccc2c(C3CC3)noc2n1`, 30%.
With `CC(C)OCCCNc1ncnc2c1c(-c1ccccc1)cn2-c1ccccc1` the figure was 101% (active).
On to `CCc1cn[nH]c1C1CCN(c2noc(-c3ccccc3)n2)CC1`, for which the inhibition is 20.9%.
As for `NC(=S)COc1ccccc1`, the inhibition was 65.4% (active).
With `O=C(Nc1ccc(Oc2ccccc2)nc1)C1CCN(C(=O)C2=CCCC2)CC1` the figure was 44%; with `CC(OC(=O)c1ccc([N+](=O)[O-])o1)C(=O)Nc1ccccc1OC(F)F` (stereo unspecified), 101% (active).
Consider `Brc1ccc(-c2ccc(CN3CCNCC3)s2)cc1`, for which the inhibition was 73.8% (active).
With `CC(=NNC(=S)NC(C)C)c1cccs1` the figure was 104% (active); with `Cc1cc(NC(=O)c2ccc(Cl)cc2)n(-c2nc3c(c(=O)[nH]2)CCC3)n1`, 101% (active).
With `CCc1ccc(N2C(=O)/C(=C/c3cc(C)n(-c4ccc(C(=O)O)cc4)c3C)C(=O)NC2=S)cc1` the figure was 34.2%; with `CC1CCc2c(sc3nc(C(C)N4CCOCC4)[nH]c(=O)c23)C1` (stereo unspecified), 49.6%; with `Cc1cc(=O)[nH]c(-n2nc(C)cc2NC(=O)c2ccc(-c3ccccc3)cc2)n1`, 100% (active).
With `Cc1cc(N2CCCCC2)nc(Nc2ccc(NS(=O)(=O)c3ccc4nc(C)sc4c3)cc2)n1` the figure was 25.5%; with `CCC(C)(C)C1CCC(NC(=O)c2ccnc(C)n2)CC1` (stereo unspecified), 70.8% (active).
In the case of `Cc1oc(C)c(C(=O)NC(C)Cc2ccc(Cl)cc2)c1C` (stereo unspecified), the inhibition was 42.4%.
With `O=C(c1cc(F)cc(F)c1)N1CCOC(COc2cccc(C(F)(F)F)c2)C1` (stereo unspecified) the figure was 84.5% (active).

In general, inhibition refers to the change of the read-out against control, counted positive when it falls.
